From PubChem BioAssay
Only some compounds are listed: those with a hit (about 3.7% of all), similar ones and a draw of the others.
FMDV antiviral: antivirals against foot and mouth disease virus | FMDV antiviral cell-based qHTS | Potency, µM (series often up to 57.9 µM), for inactives: at the highest dose activity change, negative = inhibition, usual class: inhibitors | hit rate 1.2% among 410,000; calls by dose curve; tested in HEK293T cells; further: read-out not given here; nearly all actives have a fitted effect of over 45% in size
TbPYK inhibitor: inhibitors of Trypanosoma brucei pyruvate kinase | Q57TT1 | hit rate 0.12% among 410,000 | Potency, µM (top dose mostly 76.8 µM), for the others: at the highest dose activity, negative = inhibition, most hits filed as inhibitors | AID 624173 | TbPYK enzyme, Kinase-Glo Plus ATP luminescence, 45 min; further: nearly all actives have a fitted effect of over 50% in size
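In this concentration-response screen, enzyme-free wells defined baseline while DMSO plates tracked drift. Each reaction combined TbPYK, substrate, compound and 130 uM ADP for 45 min at room temperature. Kinase-Glo Plus luminescence gave the signal.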
RE007 growth inh: less growth of the S. pombe RE007 Vpr strain; hit rate 0.21% among 360,000; S. pombe RE007 Vpr strain, BacTiter-Glo ATP luminescence, 24 h; Potency, µM (series often up to 92.2 µM), for inactives: top-dose activity change, negative = less growth, actives largely listed as inhibitors; active means well fitted falling curve with a large enough effect; inconclusive means small, poorly fitted or top-dose-only effect; inactive means no such curve, though single readings can be large or run the other way; further: nearly all actives have a fitted effect of over 50% in size
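Fission yeast RE007 carrying one integrated HIV-1 vpr copy, seeded at OD 0.01 in PMG+AL medium with 23 nL pinned compound. Grown 24 h at 30 degrees; viability read by BacTiter-Glo luminescence after 5 min.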
Sm TGR inh: blocks Schistosoma mansoni thioredoxin glutathione reductase. Q962Y6. purified TGR, DTNB reduction, TNB absorbance 405 nm. Potency, µM (highest dose often 114 µM), for inactives: top-dose activity change, negative = inhibition, most hits filed as inhibitors. hit rate 3% among 360,000; further: nearly all actives have a fitted effect of over 60% in size
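First, TGR (20 nM dispensed) and NADPH were mixed with compound. Second, a 15 min room-temperature incubation followed. Third, further NADPH and then DTNB were added to start the reaction. Finally, TNB absorbance was monitored kinetically.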
Numbers without * were called inactive; ? = inconclusive; / = not tested or not shown; [ ] = another dose, or the depositor's remark. Unless noted, the call rests on the fitted dose curve; in most records, active means well fitted curve in the direction sought with a large enough effect; inconclusive means small, poorly fitted or top-dose-only effect, or another doubt; inactive means no such curve, though single readings can be large; an effect the other way counts as inactive or inconclusive. On the % scale 0 is the no-effect control and ±100 the full control effect; potency means the concentration at half of the fitted maximal effect.

SMILES	FMDV antiviral	TbPYK inhibitor	RE007 growth inh	Sm TGR inh
Cc1nn(Cc2ccccc2)c2sc(C(=O)N3CCN(Cc4ccc5c(c4)OCO5)CC3)cc12	31.6µM*	3.2%	5.1%	1.3%
FC(F)(F)c1ccc2c(c1)C1C=CCC1C(c1ccncc1)N2 (configuration not stated)	?	-18.9%	5.0%	-24.8%
COc1ccc(C(=O)Nn2c(SCC(=O)c3ccc(Cl)cc3)nc3ccccc3c2=O)cc1	-27.8%	2.9%	-2.1%	18.0%
Cn1nnc(NC(=S)NC(=O)/C=C/c2ccco2)n1	-20.4%	-21.7%	-9.2%	3.16µM*
O=C(NCc1nnc2n1CCN(Cc1ccccc1C(F)(F)F)CC2)c1ccncc1	-15.7%	/	/	/
CCCC(=O)NNc1c2ccccc2nc2ccccc12	-14.5%	-7.5%	-4.8%	-4.1%
Cn1sc2ccccc2c1=O	0.0%	?	?	/
O=C(c1ccc(CS(=O)(=O)c2ccc(Br)cc2)o1)N1CCCCCC1	-11.0%	-2.0%	-5.6%	35.5µM*
CC[C@H](c1ccccc1)c1noc(CCN(CC)CC)n1	/	3.4%	/	/
O=[N+]([O-])C(=C1Nc2ccccc2N1)/C(Cl)=C(/Cl)Br	-7.8%	-17.2%	24.7%	6.31µM*
COc1ccc(C2=NOC(C(=O)Nc3ccc4c(c3)OCCO4)C2)cc1OC (configuration not stated)	-14.9%	2.8%	13.1%	31.6µM*
CC(=O)c1ccc(NC(=O)c2ccc(-c3ccc(Cl)cc3)o2)cc1	17.8%	0.1%	/	39.8µM*
Cn1c(SCc2ccccc2)nnc1C1CCCNC1 (configuration not stated)	1.9%	3.1%	23.6%	44.7µM*
Cc1ccc(-c2nc(N/N=C/c3ccncc3)c3ccccc3n2)cc1	1µM*	-13.7%	?	2.4%
COc1ccc(C(C)=O)cc1COC(=O)CCCN1C(=O)c2ccccc2C1=O	-9.5%	-3.2%	-10.9%	8.91µM*
O=C(CCNc1ccc(Cl)cc1)c1cccs1	23.6%	-0.4%	?	15.8µM*
COc1cc(/C=C(\C#N)C(=O)NC2CCCCC2C)ccc1OS(=O)(=O)c1ccc(C)cc1 (configuration not stated)	25.1µM*	-2.4%	4.1%	3.1%
COc1ccc(C(=O)NC(=S)NC(C)C)cc1Br	15.8%	-5.0%	-11.8%	15.8µM*
CC(C)c1ccc(S(=O)(=O)/N=C2/C=C(Sc3ncn[nH]3)C(=O)c3ccccc32)cc1	22.4µM*	14.1µM*	?	0.282µM*
CC(=O)OC1CC(OC(C)=O)[C@]2(C)C(CC(OC(C)=O)[C@]3(C)C2CC[C@@]2(C)C(c4ccoc4)C[C@H]4O[C@]432)C1(C)C (some centres not stated)	18.6%	/	/	/
Cc1cccc(C(=O)NC2CCN(C(=O)Nc3ccc(F)cc3)CC2)c1	-4.5%	-9.2%	5.0%	39.8µM*
COc1cc2[nH]c(=O)n(CCCCCC(=O)N3CCN(c4cccc(C(F)(F)F)c4)CC3)c(=O)c2cc1OC	22.4µM*	4.5%	/	-7.6%
CCOc1cc(C(=O)N(Cc2nc(-c3ccc(C)cc3)no2)C(C)C)cc(OCC)c1OCC	?	-1.1%	/	5.6%
Cc1cc2c(cc(C(=O)OCC(=O)NCc3ccco3)n2C)s1	18.9%	1.6%	4.1%	-15.0%
O=C1CC(N2CCN(c3ccc(F)cc3)CC2)C(=O)N1Cc1cccs1 (configuration not stated)	-21.6%	-8.8%	-24.2%	?
SMILES	FMDV antiviral	TbPYK inhibitor	RE007 growth inh	Sm TGR inh
O=C(NCc1ccc2c(c1)CCN2C(=O)c1ccc(Cl)cc1)c1cccc(F)c1	-9.3%	1.1%	/	3.3%
C=CC#CC[N+]1(CC#Cc2ccccc2)CCOCC1	-0.1%	2.0%	6.6%	39.8µM*
Cc1ncccc1C(=O)N1CCCC(C(=O)c2ccc3c4c(cccc24)CC3)C1 (configuration not stated)	?	1.4%	4.5%	10.2%
COC(=O)c1nn(-c2ccc(OC)cc2)c(=O)cc1O	-4.9%	-5.1%	0.5%	0.7%
O=C(O)c1ccc(CNCc2ccc(Cl)cc2)s1	4.5%	0.9%	/	-9.4%
COC(CN(C)C(C(=O)NC1CCCCC1)c1ccccc1)OC (configuration not stated)	11.5%	-5.9%	31.3%	?
N#Cc1sc2nc(-c3ccccc3)cc(-c3ccco3)c2c1N	-15.0%	-5.4%	-5.7%	39.8µM*
O=C(CC1C(=O)NCCN1Cc1ccoc1)NCc1cccc(OC(F)(F)F)c1 (configuration not stated)	-5.4%	-5.9%	-4.3%	25.1µM*
COc1ccccc1/C=C\C(=O)O	-10.1%	/	/	/
CN(C)c1cc(NC(=O)CNC(C)(C)C)c(O)c2c1C[C@@H]1C[C@H]3[C@H](N(C)C)C(=O)C(C(N)=O)=C(O)[C@@]3(O)C(=O)C1=C2O	/	-4.2%	/	/
Cc1ccccc1OCC(O)CN1CCN(CCN2C(=O)c3cccc4cccc(c34)C2=O)CC1 (configuration not stated)	?	-1.5%	29.0%	-8.5%
CC(=O)OCC1=C(C(=O)O)N2C(=O)C(NC(=O)C(C)Cn3cc(Cl)cn3)C2SC1 (configuration not stated)	-12.9%	-5.5%	2.1%	28.2µM*
Cc1ccc(C(=O)CN2C(=O)c3ccccc3S2(=O)=O)cc1	14.1µM*	0.8%	-6.4%	5.0%
O=C(NCc1ccco1)C1Cc2ccccc2CN1C(=O)c1ccco1 (configuration not stated)	10.8%	-3.3%	-10.4%	?
C=CCC1(CC=C)CCCN1C(=O)CC1C(=O)NCCN1Cc1cc(OC)cc(OC)c1 (configuration not stated)	7.2%	1.1%	-8.0%	28.2µM*
O=C(C=Cc1cccc(O)c1)c1ccccc1O	?	4.0%	25.1µM*	/
C[C@@H](Cc1ccccc1)NCCC(c1ccccc1)c1ccccc1	/	-4.0%[33.2 µM]	/	/
Cc1cnc(C)c(-c2ccc3c(c2)CC(CNC(=O)Cc2c(C)[nH]c4ccccc24)O3)n1 (configuration not stated)	-23.9%	/	/	/
Cc1ccccc1-n1sc2cc(F)ccc2c1=O	?	8.91µM*	-92.3%	-27.2%
O=C(O[C@@H]1Cc2c(O)cc(O)cc2O[C@@H]1c1cc(O)c(O)c(O)c1)c1cc(O)c(O)c(O)c1	/	/	/	11.2µM*
CNC(=O)c1c(NC(=O)/C=C/c2ccccc2)sc2c1CCC2	37.2%	-0.4%	/	35.5µM*
O=C(NCc1ccco1)/C(=C/C=C/c1ccccc1)NC(=O)c1ccco1	4.0%	-0.5%	3.7%	25.1µM*
COc1ccc(NC(=O)C2Cc3c(-c4ccc(NC(C)=O)cc4)ccnc3O2)cc1OC (configuration not stated)	-14.0%	-0.7%	-10.2%[18.4 µM]	/
COc1ccc(CNC(=O)CC(c2ccc(OC)cc2)N2Cc3ccccc3C2=O)cc1 (configuration not stated)	12.8%	1.2%	/	12.7%
O=C(NC(=S)Nc1ccc2c(c1)OCCO2)c1ccccc1F	14.7%	4.9%	8.7%	?
Cc1ccc(Cn2c(=O)n(CCCCC(=O)NCc3ccccc3Cl)c(=O)c3ccccc32)cc1	?	2.3%	/	4.2%
O=C1CC(N2CCC(c3nc4ccccc4o3)CC2)C(=O)N1Cc1cccs1 (configuration not stated)	-25.2%	-4.3%	?	50.1µM*
Cc1c(C(=O)Nc2cccc(C(F)(F)F)c2)sc2nc3n(c(=O)c12)CCCC3	17.8µM*	-2.6%	/	-35.8%
